# Reference: PubChem BioAssay
# Several values for one entry are separate records, joined by “and”; a condition that tells them apart may be missing. Equal values may be shown once. Activity calls are given as the source filed them.
# Experiments:
# [1] = binders of probe aFSTL3 on microarray, primary screen, stem cell growth factor project, biochemical, small-molecule microarray, fluorescence 635/667 (AID 1064); conditions: higher = more signal;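 also: measures binding of the biotinylated anti-FSTL3 antibody to printed compounds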
# [2] = binders from COS7 lysate, DM2A8 probe, primary screen, torsin A project, cell lysate, small-molecule microarray, fluorescence 635/667 (AID 1065); conditions: higher = more signal, COS7 lysate expressing mutant human TOR1A
# [3] = binders of probe aFGF2 on microarray, primary screen, stem cell growth factor project, biochemical, small-molecule microarray, fluorescence 635/667 (AID 1067); conditions: higher = more signal;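 also: measures binding of biotinylated aFGF2 protein to printed compounds on slides; z-score merges feature fluorescence and signal-to-noise across triplicate slides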
# [4] = binders of probe aFGF10 on microarray, primary screen, stem cell growth factor project, biochemical, small-molecule microarray, fluorescence 635/667 (AID 1071); conditions: higher = more signal;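 also: score merges 667 nm spot intensity and signal to noise from triplicate slides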
# [5] = target: Neurogenic locus notch homolog protein 2 (Homo sapiens) (UniProt Q04721); experiment: Notch2 binders on small-molecule microarrays, primary screen, biochemical, small-molecule microarray, 635 nm fluorescence, stem cell growth factors (AID 1073); conditions: Notch2 binding, higher = more signal
# [6] = target: Pro-neuregulin-1, membrane-bound isoform (Homo sapiens) (UniProt Q02297); experiment: NRG1 binders on small-molecule microarrays, primary screen, psychiatric disease protein project, biochemical, small-molecule microarray, fluorescence 635/667 (AID 1075); conditions: NRG1 binding, 635 nm fluorescence, higher = more signal;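 also: score combines 667 nm spot fluorescence with signal to noise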
# [7] = system: Neuregulin-1 EGF-like domain; experiment: binders of neuregulin-1 EGF-like domain, primary screen, biochemical, small-molecule microarray, 635 nm fluorescence (AID 1081); conditions: small-molecule microarray binding, higher = more signal;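 also: binding of the protein to compounds printed on small-molecule microarray slides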
# [8] = FRG1 promoter luciferase signal modulators, primary screen, FRG1 inhibition for FSHD, cell-based, C2C12 myotubes, firefly/Renilla luciferase, luminescence (AID 1084); conditions: higher = more signal, called active from +8 up or from −8 down
# [9] = binders of probe aFST on microarray, primary screen, stem cell growth factor project, biochemical, small-molecule microarray, fluorescence 635/667 (AID 1086); conditions: higher = more signal;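 also: score merges 667 nm fluorescence with signal-to-noise of each printed compound spot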
# [10] = binders of probe aHhip on microarray, primary screen, stem cell growth factor project, biochemical, small-molecule microarray, fluorescence 635/667 (AID 1087); conditions: higher = more signal;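 also: score merges spot fluorescence at 667nm with spot signal to noise ratio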
# Pro-neuregulin-1, membrane-bound isoform (Homo sapiens), sequence (Q02297 whole entry, looked up, the tested form may be a part, canonical isoform): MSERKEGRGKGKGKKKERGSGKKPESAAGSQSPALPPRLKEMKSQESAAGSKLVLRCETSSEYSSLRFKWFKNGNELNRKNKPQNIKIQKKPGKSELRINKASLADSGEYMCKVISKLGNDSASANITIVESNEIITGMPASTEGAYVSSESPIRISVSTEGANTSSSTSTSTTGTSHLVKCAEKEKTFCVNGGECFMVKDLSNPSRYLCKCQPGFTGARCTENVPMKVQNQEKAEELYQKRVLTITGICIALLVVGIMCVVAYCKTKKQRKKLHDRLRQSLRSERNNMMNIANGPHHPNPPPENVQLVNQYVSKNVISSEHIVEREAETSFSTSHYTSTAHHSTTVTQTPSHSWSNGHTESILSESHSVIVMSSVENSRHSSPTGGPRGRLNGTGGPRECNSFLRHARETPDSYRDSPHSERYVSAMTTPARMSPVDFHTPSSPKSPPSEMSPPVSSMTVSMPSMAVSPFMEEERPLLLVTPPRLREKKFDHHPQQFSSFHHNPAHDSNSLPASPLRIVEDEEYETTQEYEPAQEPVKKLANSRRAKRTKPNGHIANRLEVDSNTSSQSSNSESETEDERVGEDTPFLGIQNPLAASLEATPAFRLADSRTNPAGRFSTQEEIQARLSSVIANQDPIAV
# Neurogenic locus notch homolog protein 2 (Homo sapiens), sequence (Q04721 whole entry, looked up, canonical isoform): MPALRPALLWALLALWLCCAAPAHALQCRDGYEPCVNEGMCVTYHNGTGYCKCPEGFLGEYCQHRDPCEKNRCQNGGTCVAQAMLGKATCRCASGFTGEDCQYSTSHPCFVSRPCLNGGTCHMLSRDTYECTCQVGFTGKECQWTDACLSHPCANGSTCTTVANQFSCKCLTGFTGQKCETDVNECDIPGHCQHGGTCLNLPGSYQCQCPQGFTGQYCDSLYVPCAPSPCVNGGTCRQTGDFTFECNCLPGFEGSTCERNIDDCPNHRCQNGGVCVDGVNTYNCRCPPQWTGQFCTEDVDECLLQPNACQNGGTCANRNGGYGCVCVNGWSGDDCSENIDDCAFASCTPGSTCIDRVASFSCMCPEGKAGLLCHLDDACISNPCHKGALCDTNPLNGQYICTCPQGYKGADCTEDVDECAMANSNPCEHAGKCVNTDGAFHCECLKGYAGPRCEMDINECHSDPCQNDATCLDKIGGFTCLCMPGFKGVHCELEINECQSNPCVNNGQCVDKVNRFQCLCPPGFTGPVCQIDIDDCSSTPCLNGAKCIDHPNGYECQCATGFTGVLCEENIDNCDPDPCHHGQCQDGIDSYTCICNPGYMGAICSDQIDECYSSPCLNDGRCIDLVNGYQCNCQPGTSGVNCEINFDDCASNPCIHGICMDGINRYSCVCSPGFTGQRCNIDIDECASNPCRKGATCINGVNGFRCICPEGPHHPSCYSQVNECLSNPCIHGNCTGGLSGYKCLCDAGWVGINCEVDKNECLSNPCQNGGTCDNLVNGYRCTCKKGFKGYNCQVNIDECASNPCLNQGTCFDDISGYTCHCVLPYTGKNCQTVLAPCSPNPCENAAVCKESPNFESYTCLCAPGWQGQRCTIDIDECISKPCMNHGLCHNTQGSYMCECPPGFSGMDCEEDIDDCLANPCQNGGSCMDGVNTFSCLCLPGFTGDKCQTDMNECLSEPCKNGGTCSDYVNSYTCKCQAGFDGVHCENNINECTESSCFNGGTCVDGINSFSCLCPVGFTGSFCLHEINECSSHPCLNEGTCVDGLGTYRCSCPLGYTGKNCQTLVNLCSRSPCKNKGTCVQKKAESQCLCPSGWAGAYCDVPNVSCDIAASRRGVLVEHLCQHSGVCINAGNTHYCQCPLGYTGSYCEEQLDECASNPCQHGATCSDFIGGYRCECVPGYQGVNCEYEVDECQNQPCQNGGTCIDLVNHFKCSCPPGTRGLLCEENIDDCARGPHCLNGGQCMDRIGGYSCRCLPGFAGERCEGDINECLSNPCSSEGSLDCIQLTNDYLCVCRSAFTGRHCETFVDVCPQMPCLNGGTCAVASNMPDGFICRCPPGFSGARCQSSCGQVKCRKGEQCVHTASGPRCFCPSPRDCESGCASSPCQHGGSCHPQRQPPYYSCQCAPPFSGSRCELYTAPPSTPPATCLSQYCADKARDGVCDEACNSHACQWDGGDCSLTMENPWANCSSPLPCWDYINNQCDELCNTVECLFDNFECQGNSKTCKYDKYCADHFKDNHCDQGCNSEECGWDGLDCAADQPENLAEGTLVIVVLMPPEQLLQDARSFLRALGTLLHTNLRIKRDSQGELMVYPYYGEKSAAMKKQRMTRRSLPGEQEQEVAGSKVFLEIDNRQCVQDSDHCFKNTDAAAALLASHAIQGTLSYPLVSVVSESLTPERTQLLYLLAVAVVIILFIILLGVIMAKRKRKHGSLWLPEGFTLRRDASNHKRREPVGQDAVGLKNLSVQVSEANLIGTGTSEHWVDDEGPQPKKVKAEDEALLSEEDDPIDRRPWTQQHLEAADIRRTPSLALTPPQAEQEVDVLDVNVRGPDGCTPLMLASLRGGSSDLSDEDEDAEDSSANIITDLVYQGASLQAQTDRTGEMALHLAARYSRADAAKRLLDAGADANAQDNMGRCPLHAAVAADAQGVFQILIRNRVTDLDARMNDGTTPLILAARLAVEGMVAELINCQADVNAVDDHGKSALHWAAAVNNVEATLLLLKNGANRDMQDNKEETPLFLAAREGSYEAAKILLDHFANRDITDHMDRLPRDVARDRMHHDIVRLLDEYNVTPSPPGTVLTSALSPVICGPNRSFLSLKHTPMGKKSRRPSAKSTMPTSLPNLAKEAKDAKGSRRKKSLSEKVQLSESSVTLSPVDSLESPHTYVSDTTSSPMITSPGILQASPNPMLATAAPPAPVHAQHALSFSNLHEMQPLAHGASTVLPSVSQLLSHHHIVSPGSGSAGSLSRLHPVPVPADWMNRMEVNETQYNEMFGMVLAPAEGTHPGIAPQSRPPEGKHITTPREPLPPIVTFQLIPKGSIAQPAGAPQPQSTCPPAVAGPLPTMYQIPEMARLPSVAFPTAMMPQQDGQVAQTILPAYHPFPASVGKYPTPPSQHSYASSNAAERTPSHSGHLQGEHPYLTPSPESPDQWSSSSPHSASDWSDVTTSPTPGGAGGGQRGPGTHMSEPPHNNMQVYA
SMILES,composite z-score [1],composite z-score [2],composite z-score [3],composite z-score [4],composite z-score [5],composite z-score [6],composite z-score [7],z-score [8],composite z-score [9],composite z-score [10]
C=CCN(CCCCC)C(=O)C1N(C(C)(C)CO)C(=O)C2C(C(=O)O)C3C=CC21O3 (stereo not given),0.215 and 0.754,-0.806 and -0.866,-0.223 and -0.193,-1.26 and -2.17,-1.64 and -2.02,-0.729 and 1.18,-0.369 and -0.726,0.521 (inactive) and 1.02 (inactive),-2.01 and -0.558,-0.261 and 0.0274
COC(=O)C1=C(C)N(Cc2ccccc2)C2=C3C(=O)N(c4ccccc4)C(=O)[C@@H]3[C@@](O)(C(=O)OC)C(=O)N2[C@@H]1c1ccccc1,-0.302 and -0.483,0.205 and 0.642,-0.118 and -0.137,0.738 and 0.591,0.897 and 1.21,0.383 and 0.418,1.02 and 0.99,0.0445 (inactive) and -1.22 (inactive),0.366 and 0.346,-0.166 and -0.375
CO[C@H]1COC(=O)[C@H](C)NC(=O)CC=C[C@@H](C)[C@H](OC)COC(=O)CC=C[C@@H]1C,-0.748,2.16,-0.125,-0.0919,-0.362,-0.745,0.0232,-0.628 (inactive),-0.0994,0.201
CO[C@H]1COC(=O)CC=C[C@@H](C)COC(=O)[C@H](CCSC)NC(=O)CC=C[C@@H]1C,-0.638 and -0.893,2.71 and 2.84,0.561 and -0.386,-0.174 and -0.853,-0.375 and -0.583,-0.591 and -1.25,1.01 and 0.444,-0.172 (inactive) and -0.845 (inactive),0.536 and 0.0907,0.12 and -0.154
C=C[C@@H](C)[C@@H](O)c1ccc(OCCO)cc1,1.01 and 0.0727,-1.44 and -0.971,-0.232 and -0.273,-1.47 and -1.27,-1.86 and -1.3,-0.408 and -0.496,-0.477 and -0.674,4.33 (inactive) and 1.84 (inactive),-1.9 and -0.848,-0.242 and -0.644
COC(=O)C1=C(C)N(Cc2ccccc2)[C@]23O[C@](C(=O)OC)(C(=O)N2[C@@H]1c1ccccc1)[C@H]1C(=O)N(C)C(=O)[C@H]13,-0.342 and -0.556,0.117 and 0.134,-0.137 and -0.0212,0.566 and 0.842,0.585 and 0.405,1.14 and -0.0494,1.17 and 0.892,-0.564 (inactive) and 0.0169 (inactive),0.271 and 0.2,0.0439 and -0.121
COC(=O)[C@@]1(Cc2ccccc2)[C@H]2c3cc(C(=O)N(C)C)n(C[C@H](O)CO)c3C[C@H]2CN1C(=O)c1ccccc1,0.323 and 0.439,-0.347 and 0.188,0.0002 and -0.0065,0.122 and 0.158,1.15 and 1.53,2.1 and 2.01,1.47 and 1.03,1.92 (inactive) and 0.827 (inactive),0.606 and 0.955,0.174 and 0.192
C[N+](C)(C)CCCCNC(=O)[C@H]1C[C@H]2C(=O)N[C@@H](CCCC[N+](C)(C)C)C(=O)N2[C@H]1c1ccc(O)cc1,-0.589 and -0.197,2 and 1.03,-0.051 and -0.216,0.889 and 0.379,0.443 and -0.234,0.289 and -0.641,1.38 and 0.394,0.717 (inactive) and 0.376 (inactive),-0.142 and 0.287,0.21 and -0.134
